# Shown are actives, neighbours in structure and some others; about 1% of the full set was active somewhere.
# E-sel TNF inh = TNF alpha driven E-selectin expression inhibition. HUVEC TNFa-induced E-selectin immunofluorescence, high content. inhibition, % at 2 µM. 120,000 tested, 0.71% active. AID 1246;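 active = inhibition above the batch mean plus 3 SD, and confirmed as a hit on visual image review, cut at about 43% in these data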;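 also: 0% = TNF-stimulated DMSO wells and 100% = unstimulated control wells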
# F-actin modifier = cytoskeleton assembly modification; HUVEC TNFa F-actin phalloidin imaging, high content; inhibition, % at 2 µM; 91,000 tested, 0.18% active; AID 836;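 active = inhibition above the batch mean plus 3 SD and confirmed as a hit by visual image inspection, cut at about 30% in these data, passing the limit was not always enough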
# VCAM1 TNFa inh = reduces TNF alpha induced VCAM1 expression in HUVEC | HUVEC TNFa-induced VCAM-1 immunofluorescence, high-content imaging | inhibition, % at 2 µM | 95,000 tested, 0.48% active | AID 802;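 active = inhibition above the batch mean plus 3 SD, with images confirmed as a hit by eye, cut at about 37% in these data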;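 also: 0% = TNF-stimulated DMSO wells and 100% = unstimulated control wells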
# TNFa cytotox = toxic to HUVEC cells under TNF alpha stimulation. cell count reduction, % at 2 µM. AID 848. 93,000 tested, 0.17% active. HUVEC TNFalpha-stimulated, Hoechst cell count, imaging;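 active = cell count reduction exceeding the screen mean by over 5 SD, scaled to untreated wells per plate, cut at about 78% in these data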;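 also: cells counted after 24 h of TNF alpha exposure following the 1 h pretreatment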
# The depositor's hits bear a star; ? = inconclusive; . = no result given.
SMILES,E-sel TNF inh,F-actin modifier,VCAM1 TNFa inh,TNFa cytotox
O=Cc1cc2ccccc2nc1SCc1ccc(Cl)cc1,25,-41,66*,34
Nc1cccc(-n2nncc2-c2ccc(Cl)cc2)c1,65*,-9,11,-4
Cc1c(O)c2c3c(cccc3c1O)C(=O)N(c1ccccc1)C2=O,-5,.,.,.
CN1C(=O)S/C(=C/c2ccccc2OCc2ccc(C(=O)O)cc2)C1=O,-13,.,.,.
CCN1CCC2(CC1)C(C#N)=C(N)Oc1c2sc2nc(C)cc(C)c12,15,-61,84*,69
O=C(NCN1C(=O)C2C3C=CC(C3)C2C1=O)Nc1nncs1 (stereo unspecified),100*,0,11,58
COc1ccc(/C=N/N=C2/CC(C)(C)Cc3n[nH]c(=O)cc32)cc1,-22,.,.,.
CCCCNC(=O)C1CC(c2cccc([N+](=O)[O-])c2)=NO1 (stereo unspecified),-22,11,11,-14
Oc1ccc(-c2csc(-c3ccccc3)n2)cc1O,51*,-28,1,-3
COc1ccc(C2C(C#N)=C(C)NC3=C2C(=O)c2ccccc23)cc1 (stereo unspecified),.,-24,30,-8
O=C(Cc1ccccc1)Nc1cccc(N2C(=O)C=CC2=O)c1,22,.,.,.
Cc1cc(-n2nnc3ccccc32)nc2ccccc12,13,-16,12,1
COc1cc(S(=O)(=O)NC2CCCCC2C)ccc1Cl (stereo unspecified),51*,1,19,3
COC(=O)CSc1nc(N)c(C#N)c(C(C)C)c1C#N,-1,-16,-13,-16
CC(/C=N/NC(=O)CN1CCN(Cc2ccc(Cl)cc2)CC1)=C\c1ccco1,9,.,.,.
CC(=O)c1c(C(C)=O)c(C)n(NC(=O)c2ccccc2O)c1C,2,76*,-4,-16
COc1ccc2c(c1)C(C)=CC(C)(C)N2S(=O)(=O)c1ccc(C)cc1,7,.,.,.
C=CCn1c(CSCc2ccc(C)cc2)nnc1SCC(=O)NCc1ccccc1,-9,6,2,-12
O=C(CSc1nc2ccccc2[nH]1)N1CCN(S(=O)(=O)c2ccc(Cl)cc2)CC1,68*,-26,-8,15
Cc1ccc(S(=O)(=O)Cc2ccc(C(=O)OCc3ccccc3)cc2)cc1,4,9,9,0
N#Cc1ccccc1CSc1ccc(-c2nc3ccccc3[nH]2)cn1,-13,-28,-5,-1
Cn1c(=O)[nH]c(=O)c2c1ncn2CCN1CCOCC1,7,-16,-3,-16
COCCN(C(=O)CC1C(=O)NCCN1CC(c1ccccc1)c1ccccc1)C(C)C (stereo unspecified),-12,.,.,.
O=C1c2ccccc2C(=O)N1Cc1ccccn1,24,.,.,.
Nc1ccccc1NC(=O)c1ccccc1N,.,-3,81*,93*
SMILES,E-sel TNF inh,F-actin modifier,VCAM1 TNFa inh,TNFa cytotox
Cn1cc([N+](=O)[O-])c(C(=O)Nc2ccc(Br)cn2)n1,54*,-2,0,-12
CSC1=NCCN1C(=O)Cc1ccc(Cl)cc1,-6,-8,44*,10
COc1ccc(Cl)cc1/C=C(\C#N)C(N)=O,-6,.,.,.
CCN(CC)C(=O)c1ccc2c(c1[N+](=O)[O-])C(=O)c1ccccc1C2=O,-23,.,.,.
CCOc1ccc(NCc2nc3ccccc3n2CCOc2ccccc2)cc1,92*,.,.,.
O=C(CS(=O)c1ccc(C(F)(F)F)cc1[N+](=O)[O-])Oc1ccccc1 (stereo unspecified),84*,29,88*,20
COc1ccc(-c2nc(C#N)c(NCCCN(C)C)o2)cc1OC,17,35,97*,-34
Cc1ccc2cc(C#N)c(N3CCCC3)nc2c1C,100*,1,13,-7
Cc1cc2c(ncn2C)c(NS(=O)(=O)c2ccc(Cl)cc2)c1C,-22,.,.,.
Cc1ccc(-c2nn(-c3ccccc3)cc2C=C2C(=O)CC(C)(C)CC2=O)cc1,-30,1,8,-4
O=C(NCC1CC1)C1CCCN(S(=O)(=O)c2ccc(-n3cnnn3)cc2)C1 (stereo unspecified),62*,37,9,-1
CC(C)NC1CS(=O)(=O)CC1O (stereo unspecified),12,?,?,100*
O=C(COc1ccc(-c2ccccc2)cc1)N1CCCC1,-1,.,.,.
O=C(NCc1ccco1)C1CC(c2cccc([N+](=O)[O-])c2)=NO1 (stereo unspecified),100*,26,-6,2
O=C(Nc1ccccc1)C1=C(c2ccccc2)S(=O)(=O)CCS1(=O)=O,100*,.,.,.
COc1ccc(NC(=O)CN2C(=O)N(C)Cc3ccccc32)c(C)c1,34,.,.,.
O=C(NCC1CCCO1)c1cccc(N2C(=O)C3C4C=CC(C4)C3C2=O)c1 (stereo unspecified),-4,22,-16,.
CC(=NCc1cccc(Cl)c1)c1nc(-c2ccco2)oc1O,1,.,.,.
Nc1ccc(C(=O)Nc2ccco2)cc1,-8,-13,4,.
O=C(CCl)N1N=C(c2ccco2)CC1c1cccs1 (stereo unspecified),70*,.,.,.
O=C(Cc1ccccc1)NCCC1=CCCCC1,-5,.,.,.
COc1cc(C2C(C#N)=C(C)NC3=C2C(=O)c2ccccc23)cc(OC)c1OC (stereo unspecified),.,-10,89*,63
Cc1ccc(S(=O)(=O)c2cc(C#N)c(=O)[nH]c2N)cc1,9,62*,-4,-23
CC(=O)N1CCC2(CC1)C(C#N)=C(N)Oc1c2sc2nc(C)cc(C)c12,-40,.,.,.
CN(C)CCNC(=S)Nc1ccc(Br)cc1,22,.,.,.
SMILES,E-sel TNF inh,F-actin modifier,VCAM1 TNFa inh,TNFa cytotox
CCOc1ccccc1C(=O)N(Cc1ccccc1)Cc1cc2cc3c(cc2[nH]c1=O)OCCO3,-4,9,12,0
CC(C)c1ccc2[nH]c(O)c(N=NC(=O)c3cccc(S(=O)(=O)N4CCCCC4)c3)c2c1,12,.,.,.
CCOc1ccc(CC(=O)OCn2nnc3ccccc3c2=O)cc1,-31,.,.,.
COc1ccccc1C(=O)NC(CCSC)C(=O)NCC(c1ccco1)N(C)C (stereo unspecified),.,25,-10,-20
O=C(Nc1ccc(F)cc1)N1CCOCC1,77*,36,-3,-4
Cc1ccc(CSc2ncccc2C(=O)O)cc1,5,4,-2,-24
Fc1ccc2[nH]c3c(N4CCN(c5ccccc5)CC4)ncnc3c2c1,-13,.,.,.
COc1cc(C(=O)N(Cc2ccco2)Cc2cc3ccccc3[nH]c2=O)cc(OC)c1OC,.,35*,-8,44
O=C(/C=C/c1ccc(S(=O)(=O)NCc2ccco2)cc1)N1CCN(c2ccccc2)CC1,-7,.,.,.
CN(C)c1ccc(C(=O)c2ccc(N(C)C)c3ccccc23)cc1,15,2,99*,84*
CCOC(=O)c1sc(NC(=O)CSc2nc3c(cc2C#N)CCC3)c(C#N)c1C,10,18,86*,-61
CC(C)C(=O)Nc1ccc(-c2nc3cccnc3o2)cc1,84*,.,.,.
CCOC(=O)C1=C(c2ccccc2)O/C(=C(/C#N)C(F)(F)F)S1,-3,-4,56*,26
CCc1ccc(C(=O)/C=C/c2ccc([N+](=O)[O-])o2)cc1,12,4,49*,-6
